# Laboratory results from PubChem BioAssay (NCATS).
# Where “and” joins values, the source holds several entries; their conditions need not be identical. Equal values may be shown once. Results filed as inconclusive are left out. Calls of active or inactive are those of the source. Calls come from the whole dose curve; as a rule, active = well fitted curve in the direction sought with a large enough effect; inconclusive = small, poorly fitted or top-dose-only effect, or another doubt; inactive = no such curve, though single readings can be large; an effect the other way counts as inactive or inconclusive.
# What was measured:
# [1] = Primary qHTS for inhibitors of nuclear receptor binding SET domain protein 2 (NSD2) in an isogenic RCH-ACV NSD2 p.E1099K mutant (9B) (AID 1645876); note: nearly all actives have a fitted effect of over 70% in size; note: potency is the fitted concentration of half-maximal effect
# [2] = Primary qHTS for inhibitors of nuclear receptor binding SET domain protein 2 (NSD2) in an RCH-ACV wild type WT cells (2C) (AID 1645877); note: nearly all actives have a fitted effect of over 70% in size; note: potency is the fitted concentration of half-maximal effect; for activity change, negative = cell killing: % is set by controls: 0 for no effect and ±100 for the full control effect
# [3] = target: Rap guanine nucleotide exchange factor 3 (Homo sapiens) (UniProt O95398); assay: Confirmatory qHTS for antagonist of cAMP-regulated guanine nucleotide exchange factor 3 (EPAC1) (AID 1645880);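 note: plate controls were DMSO only for no effect and full effect of the ATA control for full effect; nearly all actives have a fitted effect of over 55% in size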
# Summary of the method: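 Released BODIPY-GDP fluoresces less than Rap1-bound BODIPY-GDP; the signal is followed at 480/540 nm at 5-min intervals over 30 min, after 5 min at room temperature. Reactions contain 100 nM EPAC1, 250 nM RAP1B-BODIPY-GDP and 50 uM GDP; results are normalized to ATA and DMSO.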
# [4] = target: Rap guanine nucleotide exchange factor 3 (Homo sapiens) (UniProt O95398); assay: Confirmatory qHTS for agonist of cAMP-regulated guanine nucleotide exchange factor 3 (EPAC1) (AID 1645881);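 note: EPAC1 catalysed release of BODIPY-GDP from Rap1B seen as fluorescence loss; 100% = effect of cAMP agonist control; nearly all actives have a fitted effect of over 75% in size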
# [5] = target: Rap guanine nucleotide exchange factor 4 (Homo sapiens) (UniProt Q8WZA2); assay: Confirmatory qHTS for agonist of cAMP-regulated guanine nucleotide exchange factor 4 (EPAC2) (AID 1645884);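 note: nucleotide exchange releases bodipy-GDP from Rap1 and this lowers its fluorescence; % is set by controls: 0 for no effect and ±100 for the full control effect; nearly all actives have a fitted effect of over 65% in size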
# [6] = target: Catechol O-methyltransferase (Homo sapiens) (UniProt P21964); assay: Confirmatory Screen for Target Class Profiling of Small Molecule Inhibitors of Methyltransferases (AID 1745852); conditions: MTase-Glo luminescence, SAH detection, recombinant enzyme; measured here: COMT max response; stronger effect = lower value
# Chain of Catechol O-methyltransferase (Homo sapiens) (P21964 whole entry, looked up): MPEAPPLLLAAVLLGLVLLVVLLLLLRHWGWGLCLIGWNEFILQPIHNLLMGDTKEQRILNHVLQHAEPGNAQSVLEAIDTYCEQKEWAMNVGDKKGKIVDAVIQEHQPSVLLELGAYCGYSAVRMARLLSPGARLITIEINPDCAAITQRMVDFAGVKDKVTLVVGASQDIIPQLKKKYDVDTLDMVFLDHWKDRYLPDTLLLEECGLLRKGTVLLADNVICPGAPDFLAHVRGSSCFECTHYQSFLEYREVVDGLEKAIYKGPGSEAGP
# Chain of Rap guanine nucleotide exchange factor 3 (Homo sapiens) (O95398 whole entry, looked up): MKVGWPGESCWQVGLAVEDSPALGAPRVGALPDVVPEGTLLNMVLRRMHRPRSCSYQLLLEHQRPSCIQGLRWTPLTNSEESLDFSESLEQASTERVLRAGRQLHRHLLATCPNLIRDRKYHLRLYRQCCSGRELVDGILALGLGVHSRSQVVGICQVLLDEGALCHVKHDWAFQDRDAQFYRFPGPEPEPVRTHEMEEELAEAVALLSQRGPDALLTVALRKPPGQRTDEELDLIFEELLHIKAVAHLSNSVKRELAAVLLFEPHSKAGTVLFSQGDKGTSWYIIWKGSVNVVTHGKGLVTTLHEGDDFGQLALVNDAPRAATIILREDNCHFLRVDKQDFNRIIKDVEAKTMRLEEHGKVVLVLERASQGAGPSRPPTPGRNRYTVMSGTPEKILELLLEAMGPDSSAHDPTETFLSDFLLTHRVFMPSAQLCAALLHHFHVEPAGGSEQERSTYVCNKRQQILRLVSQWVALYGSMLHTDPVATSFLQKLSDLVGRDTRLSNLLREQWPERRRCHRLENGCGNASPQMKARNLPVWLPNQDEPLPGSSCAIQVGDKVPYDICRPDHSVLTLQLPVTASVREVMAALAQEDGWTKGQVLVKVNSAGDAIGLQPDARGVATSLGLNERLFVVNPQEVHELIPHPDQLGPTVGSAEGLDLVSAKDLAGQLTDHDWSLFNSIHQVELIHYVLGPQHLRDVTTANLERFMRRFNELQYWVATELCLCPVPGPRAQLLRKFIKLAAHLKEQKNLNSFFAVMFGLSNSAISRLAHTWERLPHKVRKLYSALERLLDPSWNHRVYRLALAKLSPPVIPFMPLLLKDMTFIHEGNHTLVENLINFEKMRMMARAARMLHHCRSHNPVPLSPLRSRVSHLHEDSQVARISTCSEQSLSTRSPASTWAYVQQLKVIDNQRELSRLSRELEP
# Chain of Rap guanine nucleotide exchange factor 4 (Homo sapiens) (Q8WZA2 whole entry, looked up): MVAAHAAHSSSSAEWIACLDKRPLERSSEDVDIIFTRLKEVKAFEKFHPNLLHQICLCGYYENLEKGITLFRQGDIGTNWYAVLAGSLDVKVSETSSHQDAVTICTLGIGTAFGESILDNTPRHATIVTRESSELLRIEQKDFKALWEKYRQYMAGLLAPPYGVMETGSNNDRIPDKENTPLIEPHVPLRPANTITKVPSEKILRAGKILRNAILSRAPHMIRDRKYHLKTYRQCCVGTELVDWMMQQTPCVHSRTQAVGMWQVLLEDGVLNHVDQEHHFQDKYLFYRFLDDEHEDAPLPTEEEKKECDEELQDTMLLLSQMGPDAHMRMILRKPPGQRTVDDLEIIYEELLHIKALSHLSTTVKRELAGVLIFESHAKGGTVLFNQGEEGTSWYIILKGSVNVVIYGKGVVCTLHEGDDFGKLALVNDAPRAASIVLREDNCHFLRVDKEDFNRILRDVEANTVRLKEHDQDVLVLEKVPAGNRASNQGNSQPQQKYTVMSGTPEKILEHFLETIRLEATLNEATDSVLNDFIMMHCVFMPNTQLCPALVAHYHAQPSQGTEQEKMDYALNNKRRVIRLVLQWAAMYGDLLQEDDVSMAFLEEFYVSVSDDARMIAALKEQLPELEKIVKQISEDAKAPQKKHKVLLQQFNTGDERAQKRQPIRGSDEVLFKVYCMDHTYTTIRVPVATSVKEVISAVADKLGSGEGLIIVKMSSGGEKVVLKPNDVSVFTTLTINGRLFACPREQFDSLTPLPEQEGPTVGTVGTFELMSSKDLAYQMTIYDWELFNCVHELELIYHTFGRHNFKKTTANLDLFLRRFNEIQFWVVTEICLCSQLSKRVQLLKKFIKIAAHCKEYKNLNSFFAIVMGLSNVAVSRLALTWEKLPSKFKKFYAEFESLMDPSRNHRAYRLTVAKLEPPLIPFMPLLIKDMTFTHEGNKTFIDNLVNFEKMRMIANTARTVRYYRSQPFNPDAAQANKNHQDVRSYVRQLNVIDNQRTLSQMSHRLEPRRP
smiles,measurement,setting,value
C=C1C(=O)[C@@]23C(CC[C@@H]1[C@H]2O)[C@@]12CO[C@]3(O)[C@@H](O)[C@@H]1C(C)(C)CC[C@@H]2O (stereo partly specified),Potency,[1],2.35 µM (active)
same,Potency,[2],1.48 µM (active)
O=c1cc(-c2cccc3c2Sc2ccccc2S3)oc(N2CCOCC2)c1,Potency,[1],11.6 µM (active) and 14.8 µM (active)
CC(C)n1cnc2c(NCCCCCCNC(=O)OC(C)(C)C)nc(NCCO)nc21,Potency,[1],14.8 µM (active)
same,Potency,[2],16.6 µM (active)
CN(C)C1CCN(C(=O)c2ccc(NC(=O)Nc3nc(N4CCOCC4)nc(N4CCOCC4)n3)cc2)CC1,Potency,[1],25.2 nM (active) and 37.2 nM (active)
same,Potency,[2],28.2 nM (active) and 37.2 nM (active)
CC[C@@]1(O)C[C@H](O[C@H]2C[C@H](N(C)C)[C@H](O[C@H]3C[C@H](O)[C@H](O[C@H]4CCC(=O)[C@H](C)O4)[C@H](C)O3)[C@H](C)O2)c2c(cc3c(c2O)C(=O)c2c(O)cccc2C3=O)[C@@H]1C(=O)OC,Potency,[1],2.63 µM (active)
same,Potency,[2],1.18 µM (active)
Cc1ccccc1C(C(=O)NC1CCCCC1)N(C(=O)Cn1ccnc1C)c1cccc(F)c1 (stereo unspecified),Potency,[1],inactive
Nc1ncnc2c1nc(Cl)n2[C@@H]1O[C@H](CO)[C@@H](O)[C@@H]1O,Potency,[1],18.6 µM (active)
same,Potency,[2],20.9 µM (active)
Nc1ncnc2ccccc12,Potency,[1],inactive
CC(C(=O)O)c1ccc(-c2ccccc2)c(F)c1 (stereo unspecified),Potency,[1],inactive
same,Potency,[2],inactive
COc1ccc(C2Sc3ccccc3N(CCN(C)C)C(=O)C2OC(C)=O)cc1 (stereo unspecified),Potency,[1],inactive
same,Potency,[2],inactive
N[C@H](CSC(c1ccccc1)(c1ccccc1)c1ccccc1)C(=O)O,Potency,[1],inactive
same,Potency,[2],inactive
COc1cc2ncnc(-n3nc(-c4ccccn4)nc3N)c2cc1OC,Potency,[1],1.59 µM (active)
same,Potency,[2],2.52 µM (active)
O=C(NCc1ccccc1)c1csc(Nc2ccncn2)n1,Potency,[1],11.8 µM (active)
same,Potency,[2],9.34 µM (active) and 16.3 µM (active)
N#Cc1ccc(NC(=O)Nc2ccccc2Br)c2n[nH]nc12,Potency,[1],inactive
same,Potency,[2],inactive
CC(C)n1nc(-c2ccc3oc(N)nc3c2)c2c(N)ncnc21,Potency,[1],36.5 nM (active) and 29.5 nM (active)
Oc1ccc(C2=Cc3ccc(O)cc3OC2)cc1,Potency,[1],1.18 µM (active)
same,Potency,[2],1.32 µM (active)
NC(=O)c1cccc2[nH]c(-c3ccc([C@H]4CCCN4)cc3F)nc12,Potency,[1],14.8 µM (active)
same,Potency,[2],10.5 µM (active)
COc1cc2nc(-c3ccc(N4CCN(C)CC4)cc3)nc(NCCN3CCOCC3)c2cc1OC,Potency,[1],1.86 µM (active)
same,Potency,[2],2.09 µM (active)
COc1ncc(-c2ccc3nccc(-c4ccnnc4)c3c2)cc1NS(=O)(=O)c1ccc(F)cc1F,Potency,[1],1.3 nM (active) and 8.3 nM (active)
NS(=O)(=O)c1ccc(NC2=CC(=O)c3ccccc3C2=O)cc1,Potency,[1],inactive
same,Potency,[2],inactive
c1ccc2c(Cc3c[nH]c4ccccc34)c[nH]c2c1,outcome,[3],inactive
same,outcome,[4],inactive
same,outcome,[5],inactive
O=c1cc(-c2ccccc2)oc2cc(O)cc(O)c12,Potency,[1],16.6 µM (active)
same,Potency,[2],16.6 µM (active)
O=C1C(Cl)=C(NCCN2CCOCC2)C(=O)c2ncccc21,Potency,[1],7.42 µM (active)
same,Potency,[2],3.32 µM (active)
CCc1ccc(C=C2SC(=S)NC2=O)cc1,activity,[6],-2.96%
CC(C)(C)COc1ccc(-n2cc(C(=O)O)cn2)cc1C#N,Potency,[1],inactive
same,Potency,[2],inactive
CCOC(CN1C(=O)[C@](CC(=O)Nc2ccc(C)cc2)(NC(=O)Nc2ccc(C)cc2)c2ccccc21)OCC,Potency,[1],10.5 µM (active)
same,Potency,[2],6.61 µM (active)
CCCCCN(C)CCC(O)(P(=O)(O)O)P(=O)(O)O,outcome,[1],inactive [at 4.96 µM]
same,"activity change, negative = cell killing",[2],7.25% [at 4.96 µM] (inactive)
COC1CCC(N(C(=O)C2CCC(C)CC2)c2cc(C3=CCCCC3)sc2C(=O)O)CC1 (stereo unspecified),Potency,[1],inactive
same,Potency,[2],inactive
NC(=O)c1ccc2nc(-c3ccc(Oc4ccc(Cl)cc4)cc3)[nH]c2c1,Potency,[1],14.5 µM (active) and 23.1 µM (active)
same,Potency,[2],16.6 µM (active) and 16.4 µM (active)
C=C1C(=O)OC(CCCCCCCC)C1C(=O)O (stereo unspecified),Potency,[1],inactive
same,Potency,[2],inactive
CC(C)C(=O)Oc1ccc(CO)cc1[C@H](CCN(C(C)C)C(C)C)c1ccccc1,Potency,[1],inactive
same,Potency,[2],inactive
Oc1ccc(C2CCN(c3ccnc4ccccc34)CC2)cc1O,Potency,[1],13.2 µM (active)
same,Potency,[2],11.8 µM (active)
NC(CO)(CO)CCc1ccc(Sc2cccc(OCc3ccccc3)c2)cc1Cl,Potency,[1],7.42 µM (active)
same,Potency,[2],7.42 µM (active)
